Unmarked numbers belong to inactive results. Where a call stands in place of a potency, no number is given. The source made the active and inactive calls. Calls follow the shape of the full dose curve.
What follows are compounds tested against Acetylcholinesterase (Homo sapiens) (UniProt P22303) (assay: Acetylcholinesterase (AChE) small molecule antagonists: enzyme-based qHTS assay with human liver microsomes (AID 1347399; also: nearly all actives have a fitted effect of over 60% in size)). Settings: Potency: qHTS inhibition; series mostly up to 115 µM.
Sequence of Acetylcholinesterase (Homo sapiens) (P22303 whole entry, looked up): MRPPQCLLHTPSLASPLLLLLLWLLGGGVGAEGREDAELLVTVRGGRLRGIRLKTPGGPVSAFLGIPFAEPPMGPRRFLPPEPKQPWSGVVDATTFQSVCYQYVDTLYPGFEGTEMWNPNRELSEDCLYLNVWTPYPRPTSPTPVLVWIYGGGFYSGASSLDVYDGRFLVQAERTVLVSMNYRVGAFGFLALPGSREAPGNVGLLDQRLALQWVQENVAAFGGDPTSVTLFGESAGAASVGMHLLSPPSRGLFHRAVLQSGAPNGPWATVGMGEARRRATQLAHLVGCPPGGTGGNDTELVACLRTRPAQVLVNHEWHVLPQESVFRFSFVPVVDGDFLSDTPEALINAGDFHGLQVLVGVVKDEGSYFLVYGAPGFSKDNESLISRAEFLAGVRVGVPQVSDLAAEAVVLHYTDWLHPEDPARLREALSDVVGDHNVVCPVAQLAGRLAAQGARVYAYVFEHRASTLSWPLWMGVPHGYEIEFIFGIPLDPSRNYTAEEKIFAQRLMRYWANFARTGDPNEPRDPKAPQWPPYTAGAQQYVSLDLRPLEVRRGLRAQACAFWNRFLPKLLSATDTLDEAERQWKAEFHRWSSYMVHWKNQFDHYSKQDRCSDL
Source text: National Center for Advancing Translational Sciences [NCATS]
Division of Preclinical Innovation [DPI]
U.S. Environmental Protection Agency [EPA]
National Institutes of Environmental Health Sciences [NIEHS]
National Toxicology Program [NTP]
U.S. Food and Drug Administration [FDA]
Acetylcholinesterase (AChE) is the primary cholinesterase in the body that hydrolyzes a key neurotransmitter, acetylcholine. Inhibition of AChE activity can lead to neurotoxicity. The known inhibitors include organophosphorous pesticides (OP), chemical warfare agents, drugs, and various phytochemicals. Some compounds like OP compounds may need metabolic activation to be active AChE inhibitors. The cytochrome P450 (CYP) superfamily in the human microsomes is responsible for the metabolism of various endogenous and exogenous compounds.
An enzyme-based assay with the recombinant human AChE, human liver microsomes and Amplite Colormetric acetylcholinesterase assay kit (AAT Bioquest, Sunnyvale, CA) was used to evaluate compounds in the Tox21 10K library that need metabolic activation for AChE inhibition. The assay uses 5, 5-dithiobis-(2-nitrobenzoic acid) (DTNB) to quantify the thiocholine produced from the hydrolysis of acetylthiocholine by AChE.
Tox21 Assay Protocol Summary:
For the enzyme-based AChE assay with microsomes addition, a mixture of human AChE (50 mU/mL) and human liver microsomes (0.25 mg/mL, final concentration) in 3 uL/well was dispensed into black, clear-bottom 1536-well plates using a Multidrop Combi dispenser (Thermo Scientific, MA). Then, 23 nL of compound or DMSO (vehicle control) was transferred into the assay plates by a Pintool Station (Wako Automation, CA). Following compound addition, 1 uL of NADPH (0.25 mg/mL, final concentration) was transferred to the assay plate by a Flying Reagent Dispenser (Beckman Coulter, CA). The plates were incubated for 30 min at 37 C and 5% CO2, followed by the addition of 4 uL of colorimetric detection cocktail solution (DTNB, acetylthiocholine) into each well using a Flying Reagent Dispenser (Beckman Coulter, CA) and then 10 min incubation at room temperature.

SMILES	Potency	activity change, negative = inhibition
C=CCOC(=O)c1ccccc1N	inactive	–
O=c1[nH]c(Cl)c(Cl)cc1Cl	inactive	–
Clc1ccc(C(Cl)(Cl)Cl)cc1Cl	inactive	–
O=C(CCCCl)c1ccc(F)cc1	inactive	–
CCc1cccc(C)c1N(C(=O)CCl)[C@@H](C)COC	inactive	–
COP(=S)(OC)Oc1nc(Cl)c(Cl)cc1Cl	inactive	–
Clc1ccc(C2(Cn3cncn3)OCCO2)c(Cl)c1	inactive	–
CC(C)N(C(=O)SC/C(Cl)=C/Cl)C(C)C	inactive	–
O=C1C2(Cl)C3(Cl)C4(Cl)C(Cl)(Cl)C5(Cl)C3(Cl)C1(Cl)C5(Cl)C24Cl (stereo not given)	inactive	–
N#Cc1c[nH]cc1-c1cccc2c1OC(F)(F)O2	inactive	–
O=C(N[C@@H]1N=C(c2ccccc2F)c2cccc3c2N(CC3)C1=O)c1cc2ccccc2[nH]1	inactive	–
O=C(N[C@H]1N=C(c2ccccc2F)c2cccc3c2N(CC3)C1=O)c1cc2ccccc2[nH]1	inactive	–
[Cl][Hg][c]1ccccc1	inactive	–
ClC1(Cl)C2(Cl)C3(Cl)C4(Cl)C(Cl)(Cl)C5(Cl)C3(Cl)C1(Cl)C5(Cl)C24Cl (stereo not given)	inactive	–
Nc1nc(N)c(N)c(N)n1	inactive	–
ClC1=C(Cl)[C@]2(Cl)[C@@H]3[C@H]4C[C@H]([C@@H]5O[C@H]45)[C@@H]3[C@@]1(Cl)C2(Cl)Cl	inactive	–
NC(=O)C(Cl)Cl	inactive	–
S=C=Nc1ccccc1	inactive	–
CCC(C)c1cccc(C(C)CC)c1O (stereo not given)	inactive	–
O=S(=O)(O)F	inactive	–

SMILES	Potency	activity change, negative = inhibition
Nc1c(Cl)c(Cl)c(Cl)c(Cl)c1Cl	inactive	–
Nc1ccccc1-c1ccccc1	inactive	–
Nc1nc(N)nc(Cl)n1	inactive	–
NC1CCC(CC2CCC(N)CC2)CC1 (stereo not given)	inactive	–
Cc1nn(-c2cc(NS(C)(=O)=O)c(Cl)cc2Cl)c(=O)n1C(F)F	inactive	–
Cc1c([N+](=O)[O-])cc2c(c1[N+](=O)[O-])C(C)(C)CC2(C)C	inactive	–
N#CCCl	inactive	–
CCCCC/C=C\C/C=C\C/C=C\C/C=C\CCCC(=O)NCC(=O)O	inactive	–
N#Cc1sc2c(=O)c3ccccc3c(=O)c=2sc1C#N	inactive	–
CSSC	inactive	–
Fc1ccc(C(OCCN2CCN(CCCc3ccccc3)CC2)c2ccc(F)cc2)cc1	inactive	–
ClCBr	inactive	–
O=P(Cl)(Cl)Cl	inactive	–
COP(=O)(OC)O/C(=C\Cl)c1cc(Cl)c(Cl)cc1Cl	inactive	–
COCCC#N	inactive	–
CCC(OC(C)=O)C(CC(C)NC)(c1ccccc1)c1ccccc1 (stereo not given)	inactive	–
N#CSCc1ccccc1	inactive	–
Clc1c(Cl)c(Cl)c(Cl)c(Cl)c1Cl	–	0% [at 10.5 µM]
Cc1ccn2nc(S(=O)(=O)Nc3c(F)cccc3F)nc2n1	inactive	–
Oc1ccc(Cl)c(Cl)c1	inactive	–

— PubChem BioAssay (Tox21)
